Assay results reported in PubChem BioAssay (NCI).
This is part of a sample that, as a whole, favours compounds with a hit. Of some 83,000 tested, about 20% had one in any assay.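 In brief: 96-well plates, 48 h treatment, single concentration, percent growth endpoint.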 A number with no mark means an inactive call. Activity calls are given as the source filed them. Rule for the calls: active = growth percent below 10; inactive = the rest.

Assays:
Assay in all cases: NCI-60 one-dose screen, 48 h (100 = growth as untreated, 0 = no growth, -100 = all killed)
Details in all cases: 10 µM unless noted
DU-145 prostate = test system: DU-145 prostate
K-562 leukemia = test system: K-562 leukemia
MALME-3M melanoma = test system: MALME-3M melanoma
MDA-MB-231 breast = test system: MDA-MB-231 breast
RXF 393 renal = test system: RXF 393 renal
SF-268 CNS = test system: SF-268 CNS
SF-295 CNS = test system: SF-295 CNS
SF-539 CNS = test system: SF-539 CNS
UACC-257 melanoma = test system: UACC-257 melanoma
M14 melanoma = test system: M14 melanoma

Compound	growth (DU-145 prostate)	growth (K-562 leukemia)	growth (MALME-3M melanoma)	growth (MDA-MB-231 breast)	growth (RXF 393 renal)	growth (SF-268 CNS)	growth (SF-295 CNS)	growth (SF-539 CNS)	growth (UACC-257 melanoma)	growth (M14 melanoma)
COc1ccccc1NC(=O)c1ccc(NC(=O)CCl)s1	41.1%	-8.7% (active)	-4.74% (active)	-58% (active)	-56.5% (active)	22.3%	31.9%	-14.1% (active)	10.6%	-74.7% (active)
Cc1nn(-c2ccccc2)c2nc(C)n(CC(=O)N/N=C/c3cccc([N+](=O)[O-])c3)c(=O)c12	105%	91%	99%	78.5%	84.2%	96.5%	101%	95.3%	101%	107%
Nc1nnc(-c2cncc(Br)c2)c(-c2c[nH]c3ccc(Cl)cc23)n1	99.4%	30.5%	99.3%	74.7%	63.5%	88.6%	92.4%	72.5%	108%	86.4%
COc1ccc2c(c1)c(-c1cc(N)n3nc(-c4c[nH]c5ccccc45)cc3n1)cn2C	-46.6% (active)	1.75% (active)	-89.9% (active)	-75.7% (active)	-79% (active)	-41.1% (active)	-76.9% (active)	-97.1% (active)	-89.6% (active)	-71.2% (active)
COc1ccc2c(c1)N=c1c-2cc2c(O)[nH]c(=S)n2c1=O	50.8%	19.7%	54.8%	42.1%	11.4%	84.4%	26.1%	-7.78% (active)	53.4%	40%
COC(=O)c1c(C(=O)OC)c2ccc3c4ccccc4ccc3n2c1C(=O)OC	121%	117%	96%	110%	74.9%	103%	93.5%	99.3%	101%	102%
COc1ccc(N=Nc2c(N)nn3c(-c4cc5ccccc5oc4=O)ccnc23)cc1	61.9%	51.5%	49.3%	-3.18% (active)	10.1%	57.8%	34.5%	15.2%	88.4%	59.5%
COC(=O)c1ccc(-c2c(-c3ccccc3)c(F)c3oc(C(=O)OC)c(N)c3c2-c2ccccc2)cc1	104%	85.1%	99.9%	99.3%	95.6%	91.6%	89.7%	90%	111%	98.2%
CCOc1ccc2[nH]c(=O)c(C(c3nnnn3CC3CCCO3)N3CCN(Cc4ccccc4)CC3)cc2c1 (stereo not given)	93.6%	111%	65%	61.6%	58.7%	55.5%	57.6%	57.6%	113%	94.3%
Cc1nc2sccn2c1-c1nnc(SCc2ccccc2)o1	96.6%	75.8%	106%	98.6%	78.9%	105%	82.5%	93.4%	94%	96.7%
CC1=C(C)C(=O)C(N2CCSCC2)=CC1=O	107%	107%	91.3%	86%	98.5%	102%	104%	96.2%	93.2%	95.4%
Cc1ccc(N=Nc2c(N)nn3c(-c4cc5cc(Br)ccc5oc4=O)ccnc23)cc1	52.8%	64.4%	82%	-11.1% (active)	-3.16% (active)	16%	49%	-46.5% (active)	121%	65.1%
O=C(NC(=S)N1CCN(c2ncnc3c2cnn3-c2ccccc2)CC1)c1ccc(Br)cc1	87.3%	61.4%	53.4%	75.4%	69.1%	58.5%	48.3%	-17.5% (active)	88.7%	83.1%
Nc1nn2c(-c3cc4cc(Br)ccc4oc3=O)ccnc2c1N=Nc1ccccc1	37.1%	83.2%	26.2%	-36.8% (active)	-53% (active)	-28.4% (active)	9.13% (active)	-84.4% (active)	61.8%	74.9%
CN(C)CCOc1ccc(C(=O)C2[C@H](c3ccc(Cl)cc3)[C@@H](c3ccccc3)NC23C(=O)Nc2ccc(Cl)cc23)cc1 (stereo not given in full)	-80.3% (active)	-76.1% (active)	-87.8% (active)	-93.6% (active)	-92% (active)	-64% (active)	-89.3% (active)	-98.5% (active)	-81.2% (active)	-90.1% (active)
Cc1ccc(-c2cc(C(=O)N=Nc3c(O)[nH]c4ccc(F)cc34)c3ccccc3n2)cc1	51.1%	60.8%	48.4%	11%	109%	65.3%	98.7%	-39.7% (active)	69%	79.6%
Cn1cc(Nc2ncnc(-c3ccc(N4CCCC4)c(C#N)c3)n2)cn1	66.5%	29.8%	74.8%	63.6%	50.8%	71.9%	93.2%	65.2%	94%	53.5%
O=C(N/N=C/c1ccc(B(O)O)s1)c1[nH]c2ccc(Br)cc2c1-c1ccccc1	-56.4% (active)	2.64% (active)	-96.2% (active)	-88.1% (active)	-94.3% (active)	-37.2% (active)	-98.1% (active)	-98.8% (active)	-77.4% (active)	-67.4% (active)
CC1=C(C(=O)Nc2ccccc2)C(c2ccc3ccccc3c2)n2c(nc3ccccc32)N1 (stereo not given)	46.2%	43.8%	72.5%	5.61% (active)	53.3%	72.5%	37%	81.8%	81.1%	66.6%
CC1=C(C(=O)OCc2ccccc2)C(c2ccc(N(C)C)cc2)n2c(nc3ccccc32)N1 (stereo not given)	99.6%	58%	75.9%	91.6%	74.6%	81.7%	57.3%	86.4%	85.7%	80.4%
C=CCn1c(O)c(N=Nc2nc(-c3cc4ccccc4oc3=O)cs2)c2ccccc21	74.1%	107%	104%	-24.9% (active)	-4.94% (active)	42.1%	54.6%	83.7%	101%	70.9%
CC1=C(C(=O)Nc2ccccc2)C(c2cccc(Cl)c2Cl)n2c(nc3ccccc32)N1 (stereo not given)	71.1%	26.5%	71.4%	71.4%	34.5%	42.5%	47.1%	71.4%	60.8%	48.8%
COc1ccc(-c2nc3ccccc3n2CC(=O)N=Nc2c(O)[nH]c3ccc(Br)cc23)cc1	33.7%	35.3%	79.3%	57.5%	64.3%	96%	81.1%	87.9%	120%	77.4%
COc1ccc(-c2cc(C(=O)N=Nc3c(O)[nH]c4ccc(Cl)cc34)c3ccccc3n2)cc1OC	126%	109%	105%	90.9%	104%	118%	101%	101%	115%	89.2%
COc1c2c(cc3c1C(CCc1ccccc1)N(C)CC3)OCO2 (stereo not given)	23.2%	6.06% (active)	-65.8% (active)	-11.7% (active)	-12.1% (active)	23.2%	-70.1% (active)	-40.2% (active)	16.6%	-26.4% (active)
CN1C(=O)C2(C(C#N)=C(c3ccc(Cl)cc3)Nc3c2c(-c2ccccc2)nn3-c2ccccc2)c2ccccc21 (stereo not given)	93.6%	40.8%	78.9%	46.1%	77%	93.5%	77.4%	-85.3% (active)	112%	77.2%
